Measured values from PubChem BioAssay (Tox21).
Inconclusive results are not listed. Activity calls are given as the source filed them. Unless noted, calls come from the whole dose curve. Positions of bridges follow the written chain, without caps; N, C: chain ends. Non-standard residues stand in square brackets, D forms with d. Residues, ends and D or L forms follow the SMILES beside them. hArg = N=C(N)NCCCC[C@H](N)C(=O)O; Mpa = O=C(O)CCS

Tests used:
[1] = qHTS assay to identify small molecule antagonists of the vitamin D receptor (VDR) signaling pathway - cell viability counter screen (AID 743225; active = well fitted curve in the direction sought with a large enough effect in the repeat runs; an effect the other way counts as inactive or inconclusive; note: % is set by controls: 0 for no effect and ±100 for the full control effect; nearly all actives have a fitted effect of over 50% in size)
Summary of the method: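 Parallel cytotoxicity test: VDR-UAS-bla HEK 293T, 3 nM (final) 1-alpha,25-dihydroxyvitamin D3 with test compound, 16 h, 37C. Endpoint is CellTiter-Glo luminescence in the same wells.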

[2] = qHTS assay to identify small molecule agonists of the NFkB signaling pathway (AID 1159509; active = well fitted curve in the direction sought with a large enough effect in the signal ratio in the repeat runs, not every such curve was filed as active; the % refers to the signal ratio; note: series mostly up to about 61 µM; % is set by controls: 0 for no effect and ±100 for the full control effect)
Summary of the method: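 Readout: FRET fluorescence, 405 nm excitation, 460/530 nm emission; beta-lactamase expression disrupts FRET. Cells: ME-180 stably carrying NF-kB-driven bla reporter. Compound exposure 5 hr, 37 C, 5% CO2.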

[3] = qHTS assay to identify small molecule agonists of the NFkB signaling pathway - cell viability counter screen (AID 1159515); note: series mostly up to about 61 µM; % is set by controls: 0 for no effect and ±100 for the full control effect; nearly all actives have a fitted effect of over 55% in size
Summary of the method: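 Cells are seeded (2,000 NFkB-bla ME-180 per well), rested overnight, and dosed with DMSO-dissolved compounds for 5 hr at 37 C. Viability is then read by CellTiter-Glo luminescence after 30 min at room temperature.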

[4] = qHTS assay to identify small molecule agonists of the endoplasmic reticulum stress response signaling pathway (AID 1159516; active = well fitted activation curve with a large enough effect in the signal ratio in the repeat runs, not every such curve was filed as active; the % refers to the signal ratio; note: % is set by controls: 0 for no effect and ±100 for the full control effect)
Summary of the method: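 Cells are seeded at 1,500 per well and incubated overnight. Compounds in DMSO are added for 5 hr at 37 C, then beta-lactamase FRET substrate for 2 hr at room temperature, and fluorescence at 460 and 530 nm is measured.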

[5] = qHTS assay to identify small molecule agonists of the endoplasmic reticulum stress response signaling pathway - cell viability counter screen (AID 1159517);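 note: HeLa cells carrying an ER stress response element beta-lactamase reporter; series mostly up to about 61 µM; % is set by controls: 0 for no effect and ±100 for the full control effect; nearly all actives have a fitted effect of over 50% in size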
Summary of the method: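 After overnight attachment, ESRE-bla HeLa cells were treated with Tox21 library compounds for 5 hr. CellTiter-Glo luminescence, read 30 min post-addition at room temperature, reported viability.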

[6] = qHTS assay to identify small molecule antagonists of the retinoid-related orphan receptor gamma (ROR-gamma) signaling pathway - cell viability counter screen (AID 1159520; active = well fitted curve in the direction sought with a large enough effect in the repeat runs; an effect the other way counts as inactive or inconclusive; note: % is set by controls: 0 for no effect and ±100 for the full control effect; nearly all actives have a fitted effect of over 50% in size)
Summary of the method: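 Cytotoxicity was read from cellular ATP (CellTiter-Glo luminescence) after 16 hr at 37 C with 1 uM doxycycline induction. The inducer was added 2 hr after compound transfer to Tet-on ROR gamma CHO cells.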

[7] = molecular target: Nuclear receptor ROR-gamma (Homo sapiens) (UniProt P51449); experiment: qHTS assay to identify small molecule antagonists of the retinoid-related orphan receptor gamma (ROR-gamma) signaling pathway (AID 1159521; active = well fitted curve in the direction sought with a large enough effect in the repeat runs; an effect the other way counts as inactive or inconclusive;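 note: CHO cells with doxycycline inducible ROR-gamma driving an RORE luciferase reporter; top concentration of the series differs between compounds; % is set by controls: 0 for no effect and ±100 for the full control effect; nearly all actives have a fitted effect of over 50% in size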)
Summary of the method: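 Decreased RORE-driven luciferase luminescence indicates antagonism. Tet-on RORγ CHO cells received compound, then 1 uM final doxycycline 2 h later; signal read after 16 h incubation.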

[8] = qHTS assay to identify small molecule agonists of the AP-1 signaling pathway - cell viability counter screen (AID 1159525); note: nearly all actives have a fitted effect of over 55% in size
Summary of the method: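 Intracellular ATP by Cell Titer Glo luminescence (30 min, RT) in the same ME-180 AP-1-bla wells after the 5 h compound exposure at 37 °C. Normalised to tetra n-octyl ammonium bromide and DMSO controls.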

[9] = qHTS assay to identify small molecule agonists of the AP-1 signaling pathway (AID 1159526); note: % is set by controls: 0 for no effect and ±100 for the full control effect
[10] = molecular target: Retinoic acid receptor RXR-alpha (Homo sapiens) (UniProt P19793); experiment: qHTS assay to identify small molecule agonists of the RXR signaling pathway (AID 1159527); note: nearly all actives have a fitted effect of over 35% in size; note: potency is the fitted concentration of half-maximal effect; for activation: % is set by controls: 0 for no effect and ±100 for the full control effect
Sequence of Retinoic acid receptor RXR-alpha (Homo sapiens) (P19793 whole entry, looked up): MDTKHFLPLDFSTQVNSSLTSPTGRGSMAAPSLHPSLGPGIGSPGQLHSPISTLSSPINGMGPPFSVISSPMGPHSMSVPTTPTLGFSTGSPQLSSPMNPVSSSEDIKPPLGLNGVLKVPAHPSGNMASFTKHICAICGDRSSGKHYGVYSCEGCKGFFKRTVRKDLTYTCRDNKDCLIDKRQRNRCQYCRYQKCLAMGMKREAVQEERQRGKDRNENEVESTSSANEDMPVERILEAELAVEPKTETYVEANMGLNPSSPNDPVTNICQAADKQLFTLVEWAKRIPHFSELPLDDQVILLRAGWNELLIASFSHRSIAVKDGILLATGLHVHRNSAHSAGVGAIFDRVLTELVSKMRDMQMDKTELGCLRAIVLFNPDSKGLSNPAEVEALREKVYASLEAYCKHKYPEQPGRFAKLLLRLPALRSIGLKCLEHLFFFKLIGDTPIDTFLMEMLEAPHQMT
Summary of the method: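 16 hr incubation of compound-treated RXR-alpha-UAS-bla HEK 293T cells (2% charcoal-stripped FBS, 37 C) preceded a 2 hr room-temperature LiveBLAzer FRET substrate step and blue/green fluorescence measurement.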

Nc1nnnn1-c1ccccc1
inactive: outcome [1] | outcome [2] | outcome [3] | outcome [4] | outcome [5] | outcome [6] | outcome [7] | outcome [8] | outcome [9] | Potency [10]

NC(=O)[C@@H]1CSSCCC(=O)N[C@@H](CCCCN=C(N)N)C(=O)NCC(=O)N[C@@H](CC(=O)O)C(=O)N[C@@H](Cc2c[nH]c3ccccc23)C(=O)N2CCC[C@H]2C(=O)N1 ([Mpa][hArg]GDWPC-NH2; disulfide 1-7)
inactive: outcome [1] | outcome [2] | outcome [3] | outcome [4] | outcome [5] | outcome [6] | outcome [7] | outcome [8] | outcome [9] | Potency [10]

CC1=C(C(=O)O)N2C(=O)[C@@H](NC(=O)[C@H](N)C3=CCC=CC3)[C@H]2SC1
inactive: outcome [1] | outcome [2] | outcome [3] | outcome [4] | outcome [5] | outcome [6] | outcome [7] | outcome [8] | outcome [9] | Potency [10]

CCCCOC(=O)C(C)O (stereo not given)
inactive: outcome [1] | outcome [2] | outcome [3] | outcome [4] | outcome [5] | outcome [6] | outcome [7] | outcome [8] | outcome [9] | Potency [10]

CCCC(=O)Nc1ccc(OCC(O)CNC(C)C)c(C(C)=O)c1 (stereo not given)
inactive: outcome [1] | outcome [2] | outcome [3] | outcome [4] | outcome [5] | outcome [6] | outcome [7] | outcome [8] | outcome [9] | Potency [10]

CC1CCc2c(N3CCC(O)CC3)c(F)cc3c(=O)c(C(=O)O)cn1c23 (stereo not given)
inactive: outcome [1] | outcome [2] | outcome [3] | outcome [4] | outcome [5] | outcome [6] | outcome [7] | outcome [8] | outcome [9] | Potency [10]

CC(C)C1OCCN1CCOC(=O)NCCCCCCNC(=O)OCCN1CCOC1C(C)C (stereo not given)
inactive: outcome [1] | outcome [2] | outcome [3] | outcome [4] | outcome [5] | outcome [6] | outcome [7] | outcome [8] | outcome [9] | Potency [10]

CCC(C)C(=O)OCCc1ccccc1 (stereo not given)
inactive: outcome [1] | outcome [2] | outcome [3] | outcome [4] | outcome [5] | outcome [6] | outcome [7] | outcome [8] | outcome [9]
active: Potency [10] 43.6 µM

CC1c2ccccc2CN1NC(=O)c1ccc(Cl)c(S(N)(=O)=O)c1 (stereo not given)
inactive: outcome [1] | outcome [2] | outcome [3] | outcome [4] | outcome [5] | outcome [6] | outcome [7] | outcome [8] | outcome [9] | Potency [10]

CCCC(CC)c1ccccc1 (stereo not given)
inactive: outcome [1] | outcome [2] | outcome [3] | outcome [4] | outcome [5] | outcome [6] | outcome [7] | outcome [8] | outcome [9] | Potency [10]

COc1cc(/C=C/C(N)=O)cc(OC)c1OC
inactive: outcome [1] | outcome [2] | outcome [3] | outcome [4] | outcome [5] | outcome [6] | outcome [7] | outcome [8] | outcome [9] | Potency [10]

CC(=O)CC(=O)Nc1ccc(C)cc1C
inactive: outcome [1] | outcome [2] | outcome [3] | outcome [4] | outcome [5] | outcome [6] | outcome [7] | outcome [8] | outcome [9] | Potency [10]

CCOC(CN1CCN(CC(C)C(=O)c2ccccc2)CC1)c1ccccc1 (stereo not given)
inactive: outcome [1] | outcome [2] | outcome [3] | outcome [4] | outcome [5] | activity, negative = cytotoxicity [6] -1.7% [at 19 µM] | activity change, negative = inhibition [7] -4.62% [at 19 µM] | viability change, negative = cytotoxic [8] 14.4% [at 15.8 µM] | activation [9] 5.61% [at 15.8 µM] | activation [10] -12% [at 15.8 µM]

CN(C)CCOC(=O)C(c1ccccc1)C1(O)CCCC1 (stereo not given)
inactive: outcome [1] | outcome [2] | outcome [3] | outcome [4] | outcome [5] | outcome [6] | outcome [7] | outcome [8] | outcome [9] | Potency [10]

CC(C)=CCC/C(C)=C/COC=O
inactive: outcome [1] | outcome [2] | outcome [3] | outcome [4] | outcome [5] | outcome [6] | outcome [7] | outcome [8] | outcome [9] | Potency [10]

C[C@H]1[C@@H](c2ccccc2)NC(=O)N1C
inactive: outcome [1] | outcome [2] | outcome [3] | outcome [4] | outcome [5] | outcome [6] | outcome [7] | outcome [8] | outcome [9] | Potency [10]

O=C(O)[C@H](O)c1ccccc1
inactive: outcome [1] | outcome [2] | outcome [3] | outcome [4] | outcome [5] | outcome [6] | outcome [7] | outcome [8] | outcome [9] | Potency [10]

CCCCCCCCCCOC(C)=O
inactive: outcome [1] | outcome [2] | outcome [3] | outcome [4] | outcome [5] | outcome [6] | outcome [7] | outcome [8] | outcome [9] | Potency [10]
